# HNF4A DNA FP – change in binding of human HNF4A to DNA, primary screen, biochemical, fluorescence polarization, FITC-DNA; actives 0.3% (n = 360,000); Hepatocyte nuclear factor 4-alpha (Homo sapiens), P41235; activity change, % at 10 µM; 1 h; in the data active = activity change above about 30%, passing the limit was not always enough
# Target sequence (P41235 whole entry, looked up): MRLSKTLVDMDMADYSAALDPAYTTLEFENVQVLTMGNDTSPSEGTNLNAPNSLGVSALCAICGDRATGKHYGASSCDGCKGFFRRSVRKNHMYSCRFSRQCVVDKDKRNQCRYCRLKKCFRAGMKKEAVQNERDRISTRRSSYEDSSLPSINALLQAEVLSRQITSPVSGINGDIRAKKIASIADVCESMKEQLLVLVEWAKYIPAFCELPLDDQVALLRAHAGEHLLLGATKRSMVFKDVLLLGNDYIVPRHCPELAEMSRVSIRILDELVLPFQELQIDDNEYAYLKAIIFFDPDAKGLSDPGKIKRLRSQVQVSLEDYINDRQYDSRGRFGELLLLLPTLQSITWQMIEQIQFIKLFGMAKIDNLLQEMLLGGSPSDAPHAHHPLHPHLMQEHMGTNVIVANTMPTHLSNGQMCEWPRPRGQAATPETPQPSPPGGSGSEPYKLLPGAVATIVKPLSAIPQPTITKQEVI
# CRFR2-BP ag – agonists of CRF-BP/CRF-R2 complex, primary screen, cell-based, HEK293, calcium dye fluorescence, uHTS | CRF-binding protein / CRF receptor 2 complex (human) | calcium dye fluorescence (FLIPR); percent of saturating CRF peptide response | activation, % at 13.2 µM | actives 0.46% (n = 350,000);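 active = activation of at least 50%, plus an integration ratio under a set limit after plate pattern correction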;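 note: plate controls were neutral control wells without compound for no effect and CRF at EC100 for full effect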
# IDE inh – human IDE inhibitors in live cells, primary screen, fluorescence polarization, HEK cells, FAbetaB substrate; Insulin-degrading enzyme (Homo sapiens), P14735; FAbetaB cleavage; inhibition, % at 5.59 µM; actives 0.41% (n = 320,000); AID 434962, 2010;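 active = percent inhibition above the average of all tested compounds plus 3 SD, set per screening campaign, cut at about 16% in these data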;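 note: IDE supplied by intact live HEK cells; FP after avidin binding of uncleaved biotin substrate so inhibition keeps polarization high; 0% = DMSO wells and 100% = 60 µM reference IDE inhibitor Ii1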
# TPT1 inh – Candida albicans TPT1 enzyme inhibitors, primary screen, biochemical, fluorescence polarization; actives 0.81% (n = 300,000); AID 1962, 2009; tRNA 2'-phosphotransferase TPT1 (Candida albicans SC5314); inhibition, % at 5 µM; recombinant caTPT1, FP RNA substrate dephosphorylation;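 active = inhibition above the mean of all tested compounds plus 3 SD, set per screening campaign, cut at about 24% in these data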;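 note: plate controls were DMSO alone for no effect and ferristatin control at 100 nM for full effect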
# IDE act – human IDE activators in live cells, primary screen, fluorescence polarization, HEK cells, FAbeta-B substrate. Insulin-degrading enzyme (Homo sapiens), P14735. actives 0.073% (n = 340,000). activation, % at 5.96 µM. FAbeta-B cleavage; 0% vehicle, 100% cell-free pure enzyme wells;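 active = activation above the mean of all tested compounds plus 3 SD, set per screening campaign, cut at about 17% in these data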
# TPT1 inh confirm – Candida albicans TPT1 inhibitors, confirmation, biochemical, fluorescence polarization, triplicate | shares compounds with TPT1 inh | recombinant caTPT1, RNase T1 coupled | inhibition, % at 5 µM | actives 74% (n = 2,400) | AID 2149, 2009;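 active = inhibition above the primary screen limit, the mean inhibition of all tested compounds plus 3 SD, cut at about 25% in these data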
# RNase T1 inh – RNase T1 inhibitors, counter-screen for TPT1 inhibitor project, biochemical, fluorescence polarization. RNase T1 cleavage, 1536-well. AID 2153, 2009. inhibition, % at 5 µM. actives 83% (n = 2,400). shares compounds with TPT1 inh;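 active = inhibition above the solvent-only control well mean plus 3 SD, limit set per screening run, cut at about 23% in these data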;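 note: plate controls were DMSO wells with enzyme for no effect and wells without RNase T1 for full effect; inhibitors block cleavage so intact labeled substrate keeps polarization high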
# An asterisk follows results filed as active; nt = not tested or not shown. A selection: hits, their analogues and other compounds. The true share with any hit is near 1.4%.
SMILES,HNF4A DNA FP,CRFR2-BP ag,IDE inh,TPT1 inh,IDE act,TPT1 inh confirm,RNase T1 inh
COc1ccc(CCNC(=O)CSc2nnc(C(C)N(C)C)n2Cc2ccccc2)cc1OC (configuration not stated),2,-2,4,100*,4,-1,3
c1ccc2nc(N3CCN(Cc4ccc5c(c4)OCO5)CC3)cnc2c1,0,0,-2,-3,-9,nt,nt
Cc1cccnc1C(NC(=O)C1CCN(Cc2cn(C)c3ccccc23)CC1)c1ccc(Cl)cc1 (configuration not stated),-1,nt,nt,nt,nt,nt,nt
COc1ccc(-c2ccc(C3C(C#N)=C(N)Oc4n[nH]c(C)c43)o2)cc1 (configuration not stated),61*,171*,1,111*,-3,99*,101*
CC1(c2ccccc2Br)NC(=O)N(CC(=O)N2CCc3ccccc3C2)C1=O (configuration not stated),-2,0,-5,nt,3,nt,nt
CCOCCCNCC(=O)Nc1ccc(S(=O)(=O)NC(C)CC)cc1 (configuration not stated),3,-1,8,118*,0,10,12
COc1cc(CNC(=O)c2ccccc2NC(=O)C2=C(C)OCCS2)cc(OC)c1OC,0,-1,5,-3,5,nt,nt
O=C(Nc1ccccc1)N1CCN(c2nc(-c3ccccc3)ns2)CC1,0,1,14,-2,-26,nt,nt
C[C@H](CO)N1C[C@H](C)[C@@H](CN(C)C(=O)NC2CCCCC2)Oc2c(NS(=O)(=O)c3ccc(F)cc3)cccc2C1=O,-5,0,2,nt,0,nt,nt
CC(=O)NC(c1ccc(C)cc1)c1cc([N+](=O)[O-])c2cccnc2c1O (configuration not stated),-2,-1,6,1,-5,nt,nt
CCc1cccc(OCCCn2ccnc2)c1,0,0,0,36*,5,3,9
Cc1ccc(NC(=O)CSc2nc(=O)n(CCCN3CCOCC3)c3c2CCCC3)c(C)c1,1,3,4,66*,2,3,4
O=C(COc1ccc2ccccc2c1)Nc1nccs1,5,0,0,28*,4,4,10
Cc1ccc(SC(C)C(=O)NCc2ccncc2)cc1 (configuration not stated),-3,-1,7,114*,-17,6,7
CCOC(=O)/C(C#N)=C/c1c(N2CCN(C)CC2)nc2c(C)cccn2c1=O,0,-1,nt,nt,-3,nt,nt
Cc1ccccc1NC(=O)c1c(C)[nH]c(=S)c(C#N)c1-c1ccc(Cl)cc1,1,-1,8,30*,nt,15,22*
CCN(CC)c1ccc(C=C2C(=O)OC(c3ccccc3)OC2=O)cc1 (configuration not stated),25,2,1,6,5,nt,nt
Nc1ccc2c(c1)C/C(=C/c1ccco1)C2=O,-37,10,2,26*,2,-3,10
CC(C)C(=O)Nc1sc2c(c1C(N)=O)CCN(Cc1ccccc1)C2,2,11,0,0,3,nt,nt
N#C/C(=C/c1ccc(-c2ccccc2)o1)c1nc(-c2cccs2)cs1,17,159*,14,131*,-15,124*,114*
CC(=O)c1ccc(NS(=O)(=O)c2ccc(C)cc2)cc1,-1,-2,-1,-5,2,nt,nt
COc1ccc(NC(=O)C2(C)CCN2C2Cc3ccccc3C2)cc1OC (configuration not stated),-1,nt,nt,nt,nt,nt,nt
O=[N+]([O-])c1ccc(N2N=C(c3ccccc3)CC2c2ccccc2O)cc1 (configuration not stated),86*,nt,nt,nt,-29,nt,nt
O=C(O)c1ccccc1-c1ccc(C=c2sc3nc4cc(Br)cnc4n3c2=O)o1,-30,nt,nt,nt,nt,nt,nt
Cc1oc(C)c2c(=O)ccc3c(c12)OC(N)=C(C#N)C3c1ccccc1 (configuration not stated),5,9,15,4,-17,nt,nt
CCOc1ccccc1C(=O)n1nc2nc(C)cc(C)c2c1N,-1,-2,-3,44*,6,3,7

# From PubChem BioAssay
